# HT1080 IDH1KD tx: kills HT-1080 cells with IDH1 knockdown; HT-1080 IDH1 knockdown viability, ATP luminescence, 48 h; Potency, µM (highest dose often 46.1 µM), actives largely listed as cytotoxic; 360,000 compounds, 2% hits; AID 686971
#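 Knockdown cells (IDH1KD HT-1080) received compounds 2 h after plating at 750 cells/well and were kept 48 h at 37 °C in 5% FBS RPMI. A CellTiter-Glo luminescence read gave % activity for curve fitting.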
# HT1080-NT tox: kills 2HG-producing HT-1080-NT fibrosarcoma cells. AID 686970. Potency, µM (doses to about 46.1 µM), usual class: cytotoxic. 360,000 compounds, 1.6% hits. HT-1080-NT fibrosarcoma viability, CellTiter-Glo ATP luminescence, 48 h;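 further: NT is the 2HG producing partner of a matched IDH1 knockdown line; nearly all actives have a fitted effect of over 55% in size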
#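 Viability by CellTiter-Glo luminescence after 48 h compound exposure at 37C of HT-1080-NT cells (750/well, RPMI, 5% FBS). % activity scaled between DMSO wells and medium-only wells, then curve-fitted and categorized by curve class.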
# TDP1 cell noCPT: qHTS for Inhibitors of human tyrosyl-DNA phosphodiesterase 1 (TDP1): qHTS in cells in absence of CPT; DT40 Tdp1-/- hTDP1 cells, no CPT, ATP luminescence, 48 h; Potency, µM (doses to about 46.2 µM), most hits filed as inhibitors; 420,000 compounds, 15% hits; AID 686978, 2013; further: nearly all actives have a fitted effect of over 55% in size
#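 Chicken DT40 Tdp1-/- cells complemented with human TDP1, screened without camptothecin (DMSO vehicle only), 400 cells/well. Compounds pin-transferred, cells incubated at 37 °C for at least 48 hr. Growth read as ATP-dependent luminescence (CellTiter-Glo, 30 min at RT).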
# KB-V1 MDR tox: KB-V1 MDR subline cytotoxicity; KB-V1 MDR cells viability, CellTiter-Glo, 72 h; 400,000 compounds, 3.4% hits; Potency, µM (series often up to 46.1 µM), actives largely listed as cytotoxic; further: nearly all actives have a fitted effect of over 60% in size
#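 Cytotoxicity via CellTiter-Glo luminescence after 72 h compound exposure at 37 degrees C. Cells: drug-selected KB-V1 line, DMEM phenol-red free plus 10% FBS. Compounds tested at multiple concentrations; normalized data fitted to concentration-effect curves.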
# KB-3-1 tox: KB-3-1 parental cell cytotoxicity. 400,000 compounds, 1.4% hits. KB-3-1 viability, CellTiter-Glo ATP luminescence, 72 h. Potency, µM (highest dose often 46.1 µM), most hits filed as cytotoxic; further: nearly all actives have a fitted effect of over 60% in size
#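 Cytotoxicity in the drug-sensitive parental line KB-3-1 was scored as loss of CellTiter-Glo luminescence following 72 h incubation with compound. Values come from curve fitting of normalized concentration-response data.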
# TDP1 cell CPT: DT40-hTDP1 cell growth loss with CPT. AID 686979. 420,000 compounds, 12% hits. Potency, µM (series often up to 46.2 µM), most hits filed as inhibitors. chicken DT40 Tdp1-/-;hTDP1 cells + 20 nM CPT, ATP luminescence, 48 h; further: nearly all actives have a fitted effect of over 55% in size
#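 Chicken DT40 Tdp1-/- cells complemented with human TDP1, 400 cells/well, exposed to compounds plus 20 nM camptothecin for at least 48 h at 37 C; viability read as ATP content by CellTiter-Glo luminescence.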
# A number is an active result; 0 = inactive; ? = inconclusive; - = no result given; [ ] = remark or other dose. Most compounds without a hit are left out; they make up all but 19% or so of the library. The call rests on the fitted dose curve; in most records, active means well fitted curve in the direction sought with a large enough effect; inconclusive means small, poorly fitted or top-dose-only effect, or another doubt; inactive means no such curve, though single readings can be large; an effect the other way counts as inactive or inconclusive.
SMILES,HT1080 IDH1KD tx,HT1080-NT tox,TDP1 cell noCPT,KB-V1 MDR tox,KB-3-1 tox,TDP1 cell CPT
CN(C(=S)NC(=O)CCCOc1ccc(Cl)cc1Cl)c1ccccc1,?,?,16µM,?,0,?
COc1ccc(-c2c3c(=O)n(C)c(=O)n(C)c3c3c(-c4ccccc4)nc4ccccc4n23)cc1,-,-,2.31µM,0,0,0
Cc1ccc(CNC(=O)c2cc3c(=O)n4ccccc4nc3n(Cc3ccco3)c2=N)cc1,0,0,15µM,0,0,13µM
O=C(Nc1cccc(C(F)(F)F)c1)Nc1ccc(N2CCCC2)c(S(=O)(=O)Nc2ccccc2Cl)c1,8.2µM,?,2.9µM,8.2µM,7.3µM,3.3µM
Cc1cc(N2CCN(C(C(=O)NC3CCCC3)c3ccc(-c4ccccc4)cc3)CC2)c2ccccc2n1 (centres undefined),0,0,8.2µM,21µM,?,7.3µM
Cc1csc2nc(COc3ccc(NC(=O)C(C)C)cc3)cc(=O)n12,-,-,0,0,0,0
CCOC(=O)c1cnc2ccc(Cl)cc2c1Nc1ccc(S(=O)(=O)Nc2ncccn2)cc1,0,0,0,0,0,0
COc1cccc(/C=c2/[nH]c(=O)/c(=C\c3cccc(OC)c3OC)[nH]c2=O)c1OC,-,-,?,0,0,?
CCCSc1ncc(Cl)c(C(=O)Nc2c(C(=O)c3ccc(F)cc3)oc3ccccc23)n1,-,-,0,-,-,0
CC(O)(c1cccc(F)c1)c1nc(/C=C/c2ccccc2)cs1 (centres undefined),?,0,?,0,0,18.4µM
CC(C)CC(=O)NC(=S)Nc1ccc(S(=O)(=O)N2CCCC2)cc1,0,0,?,?,0,?
COc1cc2c(cc1NC(=O)/C=C/c1cc(OC)c(OC)c(OC)c1)oc1ccccc12,0,0,14.6µM,0,0,20.6µM
CC1Cc2ccccc2N1C(=O)C1CCCN(S(=O)(=O)c2cccc3nsnc23)C1 (centres undefined),0,0,15µM,0,0,?
O=C(NC1CCCCC1)C(c1cccs1)N(Cc1cccs1)C(=O)c1cccs1 (centres undefined),?,?,16µM,?,0,18µM
O=C(C1CCCCC1)N(Cc1ccccc1)c1ccccn1,0,0,?,0,0,?
Cc1ccc(CN2CC(N3CCN(CC4CC4)CC3)CS2(=O)=O)cc1 (centres undefined),0,0,0,0,0,0
OC(c1ccc(-c2ccccc2)cc1)c1ncc(-c2ccccc2Cl)[nH]1 (centres undefined),?,?,?,0,0,?
Cc1ccc(C2=NC(c3ccccc3)=Nc3ccc(Cl)cc3N2)cc1,-,-,23.1µM,0,0,?
Cc1nn(-c2ccccc2)c(-c2ccccc2[N+](=O)[O-])c1CC#N,0,0,16µM,0,0,?
COc1ccc(Cl)cc1NC(=O)CSc1nc2ccccc2nc1N1CCCCC1,-,-,21µM,?,0,?
CC(=O)NCCNc1cc(-c2ccccc2C)ncn1,-,-,0,-,-,0
COc1cc2oc3cc(C#Cc4ccc(N)cc4)ccc3c(=O)c2cc1OC,0,0,16.4µM,0,0,16.4µM
CC(C)c1ccc(NC(=O)C(Cc2ccccc2)NS(=O)(=O)c2ccc3c(c2)oc(=O)n3C)cc1 (centres undefined),-,-,?,0,0,?
Cc1noc(C)c1C(=O)N1CCC2(CCN(C(=O)NC(C)C)CC2)CC1,-,-,0,-,-,0
Cc1ccc[n+](CC(=O)/C=C2\N(C)c3ccccc3C2(C)C)c1,?,0,1.6µM,?,7.3µM,1.2µM
SMILES,HT1080 IDH1KD tx,HT1080-NT tox,TDP1 cell noCPT,KB-V1 MDR tox,KB-3-1 tox,TDP1 cell CPT
COc1cc(OC)cc(C(=O)N[C@H](C(=O)OCc2cc(=O)oc3cc(C)ccc23)C(C)C)c1,0,0,?,3.7µM,0,?
Cc1ccccc1S(=O)(=O)Nc1nc2ccccc2nc1Cl,0,0,0,0,0,0
COC(=O)Cn1c(=O)c2c(nc3n2CC(C)CN3CCc2ccccc2)n(C)c1=O (centres undefined),0,0,?,0,0,?
Cc1ccc(-n2ncc3c(NCCCN4CCOCC4)ncnc32)cc1C,-,-,23µM,0,0,?
Cc1ccc(Cl)cc1N1CCN(c2cccc[n+]2C)CC1,0,?,25.9µM,?,?,?
CCOCCCn1c(=S)[nH]c2cc(C(=O)N3CCN(c4ccccc4)CC3)ccc2c1=O,0,0,0,0,?,?
Cc1ccc(S(=O)(=O)NC(=O)C2(C)CCN2C(=O)Cc2cc(F)ccc2F)nc1 (centres undefined),0,0,0,0,0,0
Cc1ccsc1C(=O)C1CCCN(Cc2cccn2-c2ccc(Cl)cn2)C1 (centres undefined),?,?,26µM,?,0,23µM
COc1ccc(C(=O)c2ccc(OC)cc2OC)cc1,12µM,23µM,5.8µM,?,15µM,0
CCCn1c(N)c(C(=O)CSc2nnc(-c3ccco3)n2Cc2ccccc2)c(=O)[nH]c1=O,0,0,?,0,?,0
CCOc1ccc(CN2CCN(Cc3cnc(-c4ccccc4)s3)CC2CCO)cc1 (centres undefined),0,0,21µM,?,0,?
CC(CCc1ccccc1)NC(=O)C1CCCN(C(=O)c2cc3sccc3n2C)C1 (centres undefined),?,0,15µM,0,0,18µM
CCc1nc2ccc(C(=O)N(C)Cc3ccccc3)cn2c1N(C)CCCc1ccccc1,?,?,13µM,?,0,?
COc1cc(/C=N\Nc2nc3ccccc3o2)cc(OC)c1OC,?,?,?,?,0,?
O=c1[nH]c(C2CCCN(S(=O)(=O)c3ccccc3)C2)nc2c1nnn2Cc1cccc(Cl)c1 (centres undefined),?,?,0,0,0,0
CN(C)c1ccc(-c2nc(Nc3ccncc3)c3ccccc3n2)cc1,-,-,5.8µM,-,-,9.2µM
CCc1cccc(N(C(=O)c2csnn2)C(C(=O)NC(C)(C)C)c2ccccn2)c1 (centres undefined),0,0,0,0,0,0
COc1ccc(-n2nc3ccc(NC(=O)c4c(OC)cccc4OC)cc3n2)cc1,-,-,15µM,0,0,16µM
Cc1ccccc1N(CC(=O)N1CCOCC1)S(C)(=O)=O,0,0,0,0,0,0
CN1CCN(c2nc3c(c(=O)n(C)c(=O)n3C)n2Cc2ccccc2Cl)CC1,0,0,0,0,0,0
Cc1ccc(-c2nc3ccc(C)cn3c2CC2CCCCC2)cc1,0,0,16µM,?,?,?
N#Cc1ccccc1CSc1nc2ccsc2c(=O)n1Cc1ccccn1,0,0,?,0,0,?
CCN(CCCNc1ncnc2nc[nH]c12)c1cccc(C)c1,0,0,?,?,0,18µM
COc1ccc(-c2noc(=O)n2CC(=O)N2CCC(Cc3ccccc3)CC2)cc1,0,0,23.1µM,0,0,?
